Four compounds from PubChem BioAssay (EPA / NIEHS) can be followed below.

In test [1] the target is Paired box protein Pax-6 (Homo sapiens) (UniProt P26367). Put plainly: ATG_Pax6_CIS: Attagene CIS-FACTORIAL HepG2 Assay for human Paired Box 6 (PAX6) (AID 2282956). The settings on record: HepG2 CIS-FACTORIAL PAX6 reporter transcription, RNA readout; actives raise or lower the signal. The method in brief: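 Transient MRTU transfection of HepG2 → compound exposure 24 h → TriZol RNA, oligo(dT) RT → PCR, 6-FAM primer extension, HpaI cut → capillary electrophoresis; activity fitted both directions against DMSO.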
Paired box protein Pax-6 (Homo sapiens), sequence (P26367 whole entry, looked up): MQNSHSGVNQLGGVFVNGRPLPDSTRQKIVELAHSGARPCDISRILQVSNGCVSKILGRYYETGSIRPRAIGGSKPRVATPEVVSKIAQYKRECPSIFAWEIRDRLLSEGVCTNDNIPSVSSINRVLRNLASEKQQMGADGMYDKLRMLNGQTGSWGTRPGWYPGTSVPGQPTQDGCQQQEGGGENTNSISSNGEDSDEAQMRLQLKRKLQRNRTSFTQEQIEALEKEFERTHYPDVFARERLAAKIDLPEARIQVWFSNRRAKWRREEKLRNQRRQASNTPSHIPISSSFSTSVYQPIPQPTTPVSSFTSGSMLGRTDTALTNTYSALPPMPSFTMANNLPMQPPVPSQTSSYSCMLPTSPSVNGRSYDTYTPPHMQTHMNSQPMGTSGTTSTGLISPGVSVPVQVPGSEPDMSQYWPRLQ

Test [2] is described as follows: ATG_PXRE_CIS: Attagene CIS-FACTORIAL HepG2 Assay for human Pregnane X Receptor Element (PXRE) (AID 2282957). The settings on record: HepG2 Attagene CIS-FACTORIAL PXRE reporter, mRNA; actives raise or lower the signal. The method in brief: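 Transfect HepG2 with MRTUs (cis promoter elements); dose chemical, incubate 24 h; isolate RNA, RT with oligo(dT), PCR, 6-FAM label, HpaI cut, CE. Gain/loss fit vs DMSO.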

Test [3] in a line: ATG_RORE_CIS: Attagene CIS-FACTORIAL HepG2 Assay for human RAR-related Orphan Receptor Element (RORE) (AID 2282959). The settings on record: HepG2 Attagene cis-factorial RORE reporter, mRNA; actives raise or lower the signal. The method in brief: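 Transfect HepG2 with MRTUs; treat 24 h; extract RNA; RT with oligo(dT); PCR with reporter-specific primers; 6-FAM primer extension; HpaI digest 2 h at 37 C; capillary electrophoresis. Fit vs DMSO, bidirectional.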

Test [4] is described as follows: ATG_Sox_CIS: Attagene CIS-FACTORIAL HepG2 Assay for human SRY-box transcription factor (SOX) (AID 2282960). The settings on record: HepG2 Attagene cis-factorial SOX reporter, mRNA; actives raise or lower the signal. The method in brief: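 Fluorescence-labelled cDNA fragments from reporter transcripts, sized by CE, give the signal. Cells: HepG2, transiently transfected with cis-regulated reporter units. Exposure 24 h; DMSO negative control; bidirectional curve fitting.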

For test [5], the target named is Transcription factor Sp1 (Homo sapiens) (UniProt P08047). Put plainly: ATG_Sp1_CIS: Attagene CIS-FACTORIAL HepG2 Assay for human Specificity Protein 1 (Sp1) (AID 2282961). To be noted: HepG2 Sp1 cis-reporter transcription, actives raise or lower the signal. The method in brief: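 Chemicals are dosed onto HepG2 cells transfected with multiple cis-promoter reporter constructs, and after 24 h reporter RNA is reverse-transcribed, PCR-amplified and resolved by capillary electrophoresis for fluorescence quantitation; activity is scored up or down against DMSO.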
Transcription factor Sp1 (Homo sapiens), sequence (P08047 whole entry, looked up): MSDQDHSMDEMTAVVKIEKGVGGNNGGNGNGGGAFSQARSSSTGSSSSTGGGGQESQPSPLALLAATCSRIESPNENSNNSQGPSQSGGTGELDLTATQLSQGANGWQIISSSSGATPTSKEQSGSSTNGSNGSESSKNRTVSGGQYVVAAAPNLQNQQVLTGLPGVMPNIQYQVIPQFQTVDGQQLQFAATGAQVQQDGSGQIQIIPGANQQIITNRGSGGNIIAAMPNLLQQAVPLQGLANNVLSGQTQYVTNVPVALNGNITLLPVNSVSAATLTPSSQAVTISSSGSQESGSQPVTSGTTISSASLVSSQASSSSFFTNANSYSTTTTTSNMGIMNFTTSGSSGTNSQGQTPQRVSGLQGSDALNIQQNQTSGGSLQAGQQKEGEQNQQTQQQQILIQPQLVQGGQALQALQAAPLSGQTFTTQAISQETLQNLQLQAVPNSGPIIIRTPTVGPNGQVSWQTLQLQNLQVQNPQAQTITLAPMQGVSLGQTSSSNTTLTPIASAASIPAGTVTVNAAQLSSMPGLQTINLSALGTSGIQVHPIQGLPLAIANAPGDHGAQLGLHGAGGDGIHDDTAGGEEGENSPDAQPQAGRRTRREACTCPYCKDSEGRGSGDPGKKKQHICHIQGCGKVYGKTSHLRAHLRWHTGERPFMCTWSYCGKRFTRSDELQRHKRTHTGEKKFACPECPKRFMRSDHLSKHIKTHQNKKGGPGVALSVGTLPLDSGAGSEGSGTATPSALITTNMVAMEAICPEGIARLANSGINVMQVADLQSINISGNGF

Test [6] in a line: ATG_SREBP_CIS: Attagene CIS-FACTORIAL HepG2 Assay for human Sterol Regulatory Element Binding (SREBP) (AID 2282962). To be noted: HepG2 Attagene cis-factorial SREBP reporter, mRNA; actives raise or lower the signal. The method in brief:
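Transfected HepG2 (cis-regulated reporter library, endogenous TFs) → compound 24 h → total RNA → oligo(dT) RT → reporter-specific PCR → FAM primer extension, HpaI cut → CE fluorescence. Fit bidirectional vs DMSO.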

The target of test [7] is Signal transducer and activator of transcription 3 (Homo sapiens) (UniProt P40763). Put plainly: ATG_STAT3_CIS: Attagene CIS-FACTORIAL HepG2 Assay for human Signal Transducer and Activator of Transcription 3 (STAT3) (AID 2282963). To be noted: HepG2, Attagene cis-factorial STAT3 reporter transcription; actives raise or lower the signal. The method in brief: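 Values derive from bidirectional fits relative to DMSO of reporter mRNA levels, measured by RT-PCR with capillary electrophoresis, in HepG2 cells carrying transiently transfected cis-regulated reporter units and exposed 24 h.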
Signal transducer and activator of transcription 3 (Homo sapiens), sequence (P40763 whole entry, looked up): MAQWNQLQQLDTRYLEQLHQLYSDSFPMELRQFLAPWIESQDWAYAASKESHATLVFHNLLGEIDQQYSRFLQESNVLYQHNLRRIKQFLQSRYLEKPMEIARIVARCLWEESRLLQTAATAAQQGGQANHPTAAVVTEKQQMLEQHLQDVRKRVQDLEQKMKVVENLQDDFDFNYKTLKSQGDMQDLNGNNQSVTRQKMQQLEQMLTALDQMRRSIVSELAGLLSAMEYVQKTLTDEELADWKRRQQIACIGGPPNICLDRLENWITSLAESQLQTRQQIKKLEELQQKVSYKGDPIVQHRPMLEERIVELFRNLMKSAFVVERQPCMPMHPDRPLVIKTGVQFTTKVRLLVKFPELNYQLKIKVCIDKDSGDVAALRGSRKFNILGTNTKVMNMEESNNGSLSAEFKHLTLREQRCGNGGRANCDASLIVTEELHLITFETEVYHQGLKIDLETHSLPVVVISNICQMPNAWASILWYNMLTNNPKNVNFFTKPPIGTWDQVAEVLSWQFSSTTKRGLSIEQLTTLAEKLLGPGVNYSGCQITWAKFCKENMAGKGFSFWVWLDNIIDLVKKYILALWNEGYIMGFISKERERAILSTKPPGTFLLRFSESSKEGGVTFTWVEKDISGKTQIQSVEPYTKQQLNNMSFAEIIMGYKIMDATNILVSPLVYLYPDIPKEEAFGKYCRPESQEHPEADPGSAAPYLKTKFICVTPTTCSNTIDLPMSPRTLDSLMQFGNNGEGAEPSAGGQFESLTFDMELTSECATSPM

The nature of test [8]: ATG_TA_CIS: Attagene CIS-FACTORIAL HepG2 Assay for human TA Basal Promoter (AID 2282964). To be noted: HepG2 Attagene CIS-factorial TA basal promoter reporter; actives raise or lower the signal. The method in brief:
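Read-out: fluorescent reporter-transcript fragments resolved by capillary electrophoresis after RT-PCR and HpaI digestion. Source: HepG2 cells carrying transiently transfected multi-reporter cis constructs, treated 24 h. Endpoint fitted bidirectionally relative to DMSO.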

Test [9] is described as follows: ATG_TCF_b_cat_CIS: Attagene CIS-FACTORIAL HepG2 Assay for human T-Cell-Factor with beta-catenin (TCF/b-cat) (AID 2282965). To be noted: HepG2 TCF/beta-catenin cis-reporter transcription, actives raise or lower the signal. The method in brief: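 HepG2, transient MRTU transfection, cis-element-driven reporters (endogenous TFs). 24 h compound exposure. Readout: reporter mRNA by RT-PCR + 6-FAM primer extension, HpaI digest, capillary electrophoresis. Gain/loss fit vs DMSO baseline.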

A short description of test [10]: ATG_TAL_CIS: Attagene CIS-FACTORIAL HepG2 Assay for human TAL Basal Promoter (AID 2282966).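 Note: background control endpoint measuring basal TAL promoter reporter mRNA not a specific factor.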 To be noted: HepG2 Attagene cis-factorial TAL promoter reporter; actives raise or lower the signal. The method in brief: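 Fluorescence of labelled reporter cDNA fragments, resolved by capillary electrophoresis, gave the readout. Human HepG2 liver cells carried transiently transfected cis-element reporter units and were treated for 24 hours; activity was fitted bidirectionally against DMSO.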

A short description of test [11]: ATG_TGFb_CIS: Attagene CIS-FACTORIAL HepG2 Assay for human Transforming Growth Factor (TGF) (AID 2282967). To be noted: HepG2 Attagene CIS TGFb reporter, mRNA transcription; actives raise or lower the signal. The method in brief:
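Transient MRTU transfection of HepG2 (FuGene 6). Dose 24 h. TriZol RNA, oligo(dT) RT, PCR, 6-FAM primer extension, HpaI cut, CE. Bidirectional fit, DMSO = baseline.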

The target in test [12] is Nuclear receptor subfamily 1 group I member 3 (Homo sapiens) (UniProt Q14994). Put plainly: ATG_CAR_TRANS: Attagene TRANS-FACTORIAL HepG2 Assay for human Constitutive Androstane Receptor (CAR) (AID 2282969; active = hit-call score of the fitted dose curve at least 0.9, where 1 is the maximum;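 note: activators raise reporter mRNA above DMSO so AC50 marks induction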). To be noted: HepG2 Attagene TRANS-FACTORIAL CAR reporter. The method in brief: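 HepG2 cells transiently transfected with GAL4-UAS reporter units; TRANS format reads activity of exogenous chimeric NR-Gal4 protein. After 24 h dosing, reporter mRNA quantified by RT-PCR, 6-FAM labelling and capillary electrophoresis; gain of signal fitted against DMSO.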
Nuclear receptor subfamily 1 group I member 3 (Homo sapiens), sequence (Q14994 whole entry, looked up, the tested form may be a part): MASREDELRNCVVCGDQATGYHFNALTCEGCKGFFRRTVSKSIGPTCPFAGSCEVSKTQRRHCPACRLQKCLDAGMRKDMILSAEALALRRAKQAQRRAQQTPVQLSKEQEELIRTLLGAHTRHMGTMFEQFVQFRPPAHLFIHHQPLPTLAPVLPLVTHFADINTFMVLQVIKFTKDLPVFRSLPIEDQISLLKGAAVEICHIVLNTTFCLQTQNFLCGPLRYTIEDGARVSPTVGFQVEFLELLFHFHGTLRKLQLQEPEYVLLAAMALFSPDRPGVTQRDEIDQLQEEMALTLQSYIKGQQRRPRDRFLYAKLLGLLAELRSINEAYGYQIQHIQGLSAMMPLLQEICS

Test [13] concerns the target Estrogen receptor (Homo sapiens) (UniProt P03372). Put plainly: ATG_ERa_TRANS: Attagene TRANS-FACTORIAL HepG2 Assay for human Estrogen Receptor alpha (ERa) (AID 2282970; active = hit-call score of the fitted dose curve at least 0.9, where 1 is the maximum). The settings on record: HepG2 Attagene TRANS ERa GAL4 reporter, mRNA. The method in brief:
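Human liver HepG2, transient transfection of multiple GAL4-UAS reporter units; TRANS format (exogenous NR-Gal4 chimera). 24 h dosing. Readout: reporter mRNA, RT-PCR, 6-FAM primer extension, HpaI digest, capillary electrophoresis. Positive direction vs DMSO.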

Test [14] has as its target X-box-binding protein 1 (Homo sapiens) (UniProt P17861). Put plainly: ATG_Xbp1_CIS: Attagene CIS-FACTORIAL HepG2 Assay for human X-box Binding Protein 1 (XBP1) (AID 2282972). The settings on record: HepG2 XBP1 cis-element reporter, Attagene multiplex; actives raise or lower the signal. The method in brief: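 HepG2, transient MRTU transfection (cis-promoter driven), 24 h compound exposure. Total RNA → oligo(dT) RT → PCR → 6-FAM labeling → HpaI cut → CE. Bidirectional fit vs DMSO.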

Test [15] in a line: ATG_GAL4_TRANS: Attagene TRANS-FACTORIAL HepG2 Assay for GAL4 (Internal Marker) (AID 2282976; active = hit-call score of the fitted dose curve at least 0.9, where 1 is the maximum). The settings on record: HepG2 Attagene TRANS GAL4 internal marker reporter. The method in brief: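 First, HepG2 cells were transfected with reporter units under GAL4-UAS control. Next, they were treated with chemical for 24 h. Finally, RNA was reverse-transcribed, PCR-amplified, FAM-labelled and resolved by capillary electrophoresis, with induction scored against DMSO.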

Test [16] is described as follows: ATG_PPRE_CIS: Attagene CIS-FACTORIAL HepG2 Assay for human Peroxisome Proliferator-activated Response Element (PPRE) (AID 2282958). To be noted: HepG2 PPRE cis-element reporter, Attagene transcription factor profiling; actives raise or lower the signal. The method in brief:
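DMSO served as negative control and baseline for bidirectional curve fitting. Signal came from PPRE-regulated reporter mRNA in HepG2 cells, measured 24 h post-dosing by RT-PCR, 6-FAM primer extension and capillary electrophoresis.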

Test [17] in a line: ATG_VDRE_CIS: Attagene CIS-FACTORIAL HepG2 Assay for human Vitamin D Receptor Element (VDRE) (AID 2282968). To be noted: HepG2 VDRE cis-reporter transcription, actives raise or lower the signal. The method in brief: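 Cell-based multiplexed reporter format in human liver HepG2 cells, 24 h post-dose. Fluorescence from capillary electrophoresis of reporter cDNA gives the signal, with DMSO as negative control and baseline.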

Test [18] can be described thus: ATG_M_19_TRANS: Attagene TRANS-FACTORIAL HepG2 Assay for M19 Transcription Factor (Internal Marker) (AID 2282974; active = hit-call score of the fitted dose curve at least 0.9, where 1 is the maximum). The settings on record: HepG2 Attagene TRANS-FACTORIAL M19 internal marker reporter. The method in brief:
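Multiplexed TRANS format: HepG2 liver cells bearing transient GAL4-UAS reporter units, chemical treatment 24 h, reporter transcripts quantified by RT-PCR plus capillary electrophoresis. DMSO defines baseline.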

Records with an inconclusive call do not appear. Calls of active or inactive are those of the source. Rule for the calls, unless noted: active = hit-call score of the fitted dose curve at least 0.9, where 1 is the maximum; inactive = score below 0.9.

X-box-binding protein 1 (Homo sapiens), sequence (P17861 whole entry, looked up): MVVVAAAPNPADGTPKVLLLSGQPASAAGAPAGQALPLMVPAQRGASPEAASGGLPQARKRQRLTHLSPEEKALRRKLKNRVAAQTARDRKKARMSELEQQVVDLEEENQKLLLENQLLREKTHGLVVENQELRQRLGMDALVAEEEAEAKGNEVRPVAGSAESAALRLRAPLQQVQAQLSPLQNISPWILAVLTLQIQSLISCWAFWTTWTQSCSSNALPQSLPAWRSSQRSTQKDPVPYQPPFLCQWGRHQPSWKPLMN
Estrogen receptor (Homo sapiens), sequence (P03372 whole entry, looked up, the tested form may be a part): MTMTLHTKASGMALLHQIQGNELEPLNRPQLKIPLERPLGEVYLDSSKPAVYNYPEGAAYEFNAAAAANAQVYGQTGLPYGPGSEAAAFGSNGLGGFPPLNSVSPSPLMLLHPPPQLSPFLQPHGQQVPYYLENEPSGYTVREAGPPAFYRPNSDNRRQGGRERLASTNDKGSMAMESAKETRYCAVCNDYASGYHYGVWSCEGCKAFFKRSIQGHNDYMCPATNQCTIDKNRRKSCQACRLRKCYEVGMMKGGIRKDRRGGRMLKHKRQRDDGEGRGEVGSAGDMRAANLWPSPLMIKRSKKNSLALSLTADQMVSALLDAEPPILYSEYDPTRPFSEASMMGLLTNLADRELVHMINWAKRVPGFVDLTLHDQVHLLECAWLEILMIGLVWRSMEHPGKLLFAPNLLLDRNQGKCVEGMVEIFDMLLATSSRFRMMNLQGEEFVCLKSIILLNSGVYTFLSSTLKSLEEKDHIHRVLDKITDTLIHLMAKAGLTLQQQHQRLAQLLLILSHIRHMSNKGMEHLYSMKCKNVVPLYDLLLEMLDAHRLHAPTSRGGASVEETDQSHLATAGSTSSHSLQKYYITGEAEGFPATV

For the compound `CC(=O)Nc1nnc(S(N)(=O)=O)s1`, the outcome in test [1], in test [2], in [3], in test [4], in test [5] and in test [6] was inactive. Moreover, the outcome in test [7], in test [8], in [9], in test [10], in [11] and in test [12] was inactive. Further, the outcome in test [13], in test [14] and in test [15] was inactive.
Consider `O=C(C(Cl)Cl)N1CCOC12CCCCC2`, for which the AC50 (in general, the concentration at which the activity in the assay is half-maximal) in test [1] was 13100 nM (active). The call in test [2], in test [16], in test [4], in test [5], in [6] and in test [7] was inactive. Also, the result in test [9], in test [10], in [11], in test [17] and in [18] was inactive.
For `C=C(C)c1cccc(C(C)(C)N=C=O)c1`, the call in test [1], in test [3], in test [4], in test [5], in test [6] and in test [7] was inactive. For the same compound, the call in test [8], in test [9], in test [10], in test [11], in [12] and in [14] was inactive. Further, in test [18], the outcome was inactive. In addition, the half-maximal activity concentration (AC50) in test [2] is 91.9 nM (active); in [17], 377 nM (active).
As for `COCc1c(C(C)C)nc(C(C)C)c(/C=C/[C@@H](O)C[C@@H](O)CC(=O)O)c1-c1ccc(F)cc1`, the call in test [1], in [4], in test [5], in test [6], in test [7] and in test [8] was inactive. Moreover, the outcome in test [9], in test [10], in [11], in [14], in [18] and in [15] was inactive. Also, the AC50 was 2120 nM (active) in test [2], 1670 nM (active) in test [16] and 2340 nM (active) in test [17].
